Assay outcomes (PubChem BioAssay)
This excerpt belongs to a sample that is enriched for hits.
ST2 IL33 inh: inhibitors of human ST2 (IL1RL1) binding to IL-33, primary screen, biochemical, AlphaLISA; Interleukin-1 receptor-like 1 (Homo sapiens), Q01638; AlphaLISA ST2-Fc/biotin-IL-33 interaction, 1 h; inhibition, % for hits at 17 µM; 78,000 tested, 2.3% active; in the data active = inhibition above about 30%
Target sequence (Q01638 whole entry, looked up): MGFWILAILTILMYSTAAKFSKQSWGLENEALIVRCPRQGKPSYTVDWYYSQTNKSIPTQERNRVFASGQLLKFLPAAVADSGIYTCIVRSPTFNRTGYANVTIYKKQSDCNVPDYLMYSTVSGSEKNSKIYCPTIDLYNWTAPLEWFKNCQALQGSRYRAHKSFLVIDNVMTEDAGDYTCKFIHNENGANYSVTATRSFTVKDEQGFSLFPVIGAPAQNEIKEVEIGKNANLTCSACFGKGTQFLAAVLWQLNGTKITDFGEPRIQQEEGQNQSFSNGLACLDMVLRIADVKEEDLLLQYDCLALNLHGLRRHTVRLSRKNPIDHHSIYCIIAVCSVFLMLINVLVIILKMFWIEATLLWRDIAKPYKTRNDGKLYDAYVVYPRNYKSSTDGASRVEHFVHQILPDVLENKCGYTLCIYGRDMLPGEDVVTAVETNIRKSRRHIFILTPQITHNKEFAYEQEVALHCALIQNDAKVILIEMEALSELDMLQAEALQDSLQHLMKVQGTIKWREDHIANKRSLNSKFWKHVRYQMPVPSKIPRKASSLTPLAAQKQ
Of the large screens only hits and unclear results are named; the others gave an inactive call.

CCN1CCN(Cc2cccc(Br)c2)CC1	none
CCOc1ccc(CN2CCN(c3ccc(OC)cc3)CC2)cc1	ST2 IL33 inh 34.0%
S=C(NC[C@H]1C[C@@H]2CCN1C[C@@H]2CN1CCSCC1)Nc1ccc(-n2cccn2)cc1	none
CCOc1ccc(CN2CCN(c3ccccc3C)CC2)cc1	none
CN1CCN(Cc2ccc(Cl)c(Cl)c2)CC1	none
Clc1ccc(CN2CCN(c3ccccc3)CC2)cc1Cl	none
CN1C(=O)C2(CCN(CCS(=O)(=O)c3ccccc3)CC2)c2ccccc21	none
CC(=O)NCCNC(=O)[C@H]1CN2CCC1C[C@@H]2Cn1cc(-c2cccc(O)c2)nn1 (stereo partly drawn)	none
CN1[C@H]2CC[C@@H]1CN(C(=O)c1nc(N)n[nH]1)CC2	none
CC(C)(C)c1ccc(-c2cn(C[C@H]3CC4CCN3C[C@@H]4C(=O)NCc3ccc(F)cc3)nn2)cc1 (stereo partly drawn)	none
COc1ccc(/C=C/c2nc3ccccc3c(=O)n2-c2ccccc2OC)cc1	ST2 IL33 inh 32.0%
CC(C)Nc1cc(N2CCN(C(C)C)CC2)ncn1	none
Brc1cccc(CN2CCN(c3ccccc3)CC2)c1	ST2 IL33 inh 31.0%
CN(C)c1ccc(NC(=S)NC[C@H]2C[C@@H]3CCN2C[C@@H]3CN2CCc3ccccc32)cc1	none
O=C(O)C1Nc2c(F)cccc2C2C(Cl)C(Sc3ccccc3[N+](=O)[O-])CC12 (stereo not drawn)	ST2 IL33 inh 34.0%
O=C1NC(=O)C(=Cc2cn(CCOc3ccc4c(c3)OCO4)c3ccccc23)C(=O)N1	ST2 IL33 inh 35.0%
CCC(CC)c1cc([C@H]2CN3CC[C@H]2C[C@@H]3CNC(=O)c2ccc(OC)cc2)nc(-c2ccncc2)n1	none
COCCC(=O)N1C[C@@H]2C[C@H](C1)c1ccc(NC(=O)c3ccc(C#N)cc3)c(=O)n1C2	ST2 IL33 inh 35.0%
C#CCOc1c(I)cc(/C=C/[N+](=O)[O-])cc1OC	none
COc1ccc(CCNCc2c[nH]c3ccccc23)cc1OC	none
COc1ccc(CN2CCN(c3cccc(C)c3C)CC2)cc1	none
COc1ccc(N2CCN(Cc3ccc(Cl)cc3)CC2)cc1	ST2 IL33 inh 44.0%
Cc1ccccc1N1CCN(Cc2ccc(N(C)C)cc2)CC1	ST2 IL33 inh 45.0%
C#CCN(C)C[C@H]1CN2CC[C@H]1C[C@@H]2CNS(=O)(=O)c1ccc(OC)cc1	none
COc1ccc2c(c1)c(C(=O)NCc1snnc1C(C)C)c(C)n2C	none
Cn1nc(-c2ccco2)cc1[C@H]1CN2CC[C@H]1C[C@@H]2CNS(=O)(=O)c1ccccc1	none
COc1cccc(N2CCN(Cc3ccccc3OC)CC2)c1	none
CCN1CCN(Cc2cc(Br)ccc2OC)CC1	none
COc1ccc(N2CCN(Cc3cc(Br)ccc3OC)CC2)cc1	ST2 IL33 inh 41.0%
CC(c1c(O)c2ccccc2oc1=O)c1c(O)c2ccccc2oc1=O	ST2 IL33 inh 36.0%
COc1ccc(NC(=O)N2C[C@@H]3C[C@H](C2)c2ccc(NC(=O)CN(C)C)c(=O)n2C3)cc1	none
Cc1ccccc1-n1c(Cc2ccccc2)nc2ccccc2c1=O	none
O=C(O)c1[nH]c2ccccc2c1CC(=O)N1CCN(Cc2ccccc2)CC1	none
O=[N+]([O-])c1ccc(O)c(CN2CCN(c3ccccc3Cl)CC2)c1	none
COc1ccc(Br)cc1CN1CCN(c2ccccc2C)CC1	none
Cc1ccccc1N1CCN(Cc2ccc(O)cc2)CC1	none
Cc1ccnc(CC(C)N(C)C(=O)c2cn(C)c3ccccc23)c1 (stereo not drawn)	none
COc1ccc(-c2ccc3n(c2=O)C[C@H]2C[C@@H]3CN(C(=O)c3ccc(C#N)cc3)C2)cc1	none
O=C(c1ccco1)N1C[C@@H]2C[C@H](C1)c1ccc(-c3cccnc3)c(=O)n1C2	none
COc1ccc(-n2c(/C=C/c3ccccc3)nc3ccccc3c2=O)cc1OC	none
Cc1cccc(-n2c(-c3cccnc3)nc3ccccc3c2=O)c1	ST2 IL33 inh 46.0%
COc1ccc(C(c2c(O)c3ccccc3oc2=O)c2c(C)n(C)n(-c3ccccc3)c2=O)cc1 (stereo not drawn)	none
CCCS(=O)(=O)Nc1ccc(=O)n2c1[C@@H]1C[C@@H](CN(C(=O)NC3CCCCC3)C1)C2	none
COc1ccc(Cl)cc1/C=C/[N+](=O)[O-]	ST2 IL33 inh 97.0%
COc1cccc(CN2CCN(c3ccc(F)cc3)CC2)c1	none
O=c1c2ccccc2nc(/C=C/c2ccccc2)n1-c1ccccc1F	none
O=C(COc1ccccc1)N(O)C(C[N+](=O)[O-])c1ccccc1 (stereo not drawn)	none
Cn1nc(-c2cccc3c2CCNC3)c2cc(F)ccc21	none
Cc1cccc(-n2c(/C=C3\C(=O)Nc4ccccc43)nc3ccccc3c2=O)c1	none
Fc1ccc(CN2CCN(c3cccc(Cl)c3)CC2)c(F)c1	none
O=c1c2ccccc2nc(-c2ccccc2)n1-c1ccccc1	none
C#C[C@H]1CN2CC[C@H]1C[C@@H]2CNC(=S)NCCN1CCOCC1	none
COc1ccccc1CN1CCN(c2ccccc2)CC1	none
Cc1c(Br)c([N+](=O)[O-])nn1CC(=O)Nc1ccc(Cl)cc1C(=O)c1ccccc1	none
Cc1cccc(CN2CCN(c3ccccc3Cl)CC2)c1	none
COc1ccc(CN2CCN(c3ccccc3)CC2)cc1O	none
Cc1c(C(c2ccccc2Cl)c2c(O)c3ccccc3oc2=O)c(=O)n(-c2ccccc2)n1C (stereo not drawn)	none
Cc1ccccc1-n1c(/C=C2\C(=O)N(C)c3ccccc32)nc2ccccc2c1=O	ST2 IL33 inh 49.0%
COc1ccc(N2CCN(Cc3ccc(Cl)c(Cl)c3)CC2)cc1	ST2 IL33 inh 35.0%
COc1cc(C)c(CN2CCN(c3ccccc3)CC2)cc1C	ST2 IL33 inh 31.0%
O=[N+]([O-])c1ccc(CN2CCN(Cc3ccccc3)CC2)cc1	none
O=[N+]([O-])c1ccc(N2CCN(Cc3cccc(Cl)c3)CC2)cc1	ST2 IL33 inh 36.0%
S=C(NCc1ccco1)NC[C@H]1C[C@@H]2CCN1C[C@@H]2CN1CCCCC1	none
COc1oc(C2C/C(=C/C(C)=C/c3ccc([N+](=O)[O-])cc3)CO2)c(C)c(=O)c1C (stereo not drawn)	none
O=c1c2ccccc2nc(-c2ccccc2Cl)n1-c1ccccc1O	none
COc1ccc(-c2cc([C@H]3CN4CC[C@H]3C[C@@H]4CNC(=S)Nc3ccc(C#N)cc3)n(C)n2)cc1OC	none
COCCC(=O)N1C[C@@H]2C[C@H](C1)c1ccc(-c3cccc(C(F)(F)F)c3)c(=O)n1C2	none
CN1CCN(Cc2cccc(Br)c2)CC1	none
COc1ccc(N2CCN(Cc3cccc(Cl)c3Cl)CC2)cc1	ST2 IL33 inh 32.0%
Fc1ccc(CN2CCN(c3cccc(Cl)c3)CC2)cc1	none
COc1ccc(-c2cc([C@H]3CN4CC[C@H]3C[C@@H]4CNC(=O)N3CCOCC3)n(C)n2)cc1	none
COc1cc(CN2CCN(c3ccc(F)cc3)CC2)ccc1O	none
COc1ccc(S(=O)(=O)NC[C@H]2C[C@@H]3CCN2C[C@@H]3CN2CCc3ccccc3C2)cc1	none
O=S(=O)(NC[C@H]1C[C@@H]2CCN1C[C@@H]2CN1CCc2ccccc2C1)c1cccs1	none
Cc1ccc2c(c1)c(C(=O)NC1CCC(n3cnnc3)CC1)nn2C (stereo not drawn)	none
COCC(=O)NC[C@H]1C[C@@H]2CCN1C[C@@H]2CN1C[C@@H]2C[C@H](C1)c1cccc(=O)n1C2	none
O=C(NC[C@H]1C[C@@H]2CCN1C[C@@H]2CN1CCN(c2ccccn2)CC1)c1ccco1	none
CN(Cc1ccccc1)C[C@H]1CN2CC[C@H]1C[C@@H]2CNS(=O)(=O)c1ccccc1	none
CCOc1ccc(CN2CCN(c3ccccc3OC)CC2)cc1	none
Cc1ccc(N2CCN(Cc3c(F)cccc3Cl)CC2)cc1	ST2 IL33 inh 36.0%
CCN(CC)C(=O)Cn1cc(/C=C2\C(=O)NC(=O)N(c3ccccc3F)C2=O)c2ccccc21	none
